These results are taken from paper PMC5700166.

Experiment in all cases: protein-binding microarray (PBM); PBM: ~300 nM protein, 6 mM HEPES pH 7.8, 80 mM KCl, 0.5 mM EDTA, 0.5 mM EGTA, 6% glycerol, 35 ng/ul poly-dIdC, 1% milk, 1 h, room temperature; Ap Aiptasia and Nv Nematostella (sea anemones) / Co Capsaspora / Aq Amphimedon (sponge) / Dm Drosophila / Hu human; RHD is the Rel homology domain; high values mean tight binding
Settings in all cases: dsDNA, one strand shown

In one assay the target is T1, GST-Ap-NF-kB RHD (Exaiptasia pallida (Aiptasia), UniProt A0A913YAJ5 2-422).
T1 sequence: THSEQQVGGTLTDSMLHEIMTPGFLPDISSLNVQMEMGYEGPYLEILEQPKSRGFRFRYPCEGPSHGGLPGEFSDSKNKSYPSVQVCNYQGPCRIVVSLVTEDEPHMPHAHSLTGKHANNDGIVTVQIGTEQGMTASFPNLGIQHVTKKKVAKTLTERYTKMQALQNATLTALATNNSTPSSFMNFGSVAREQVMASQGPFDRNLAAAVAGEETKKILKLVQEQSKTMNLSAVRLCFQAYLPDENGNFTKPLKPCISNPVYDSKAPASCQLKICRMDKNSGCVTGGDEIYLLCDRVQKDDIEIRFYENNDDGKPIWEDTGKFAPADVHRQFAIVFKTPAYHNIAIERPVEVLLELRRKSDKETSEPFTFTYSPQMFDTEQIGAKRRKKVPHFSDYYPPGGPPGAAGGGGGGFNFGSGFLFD

Assay [1] concerns the target T2, GST-Nv-NF-kB (Cys allele) (Nematostella vectensis, UniProt E5G601 2-411).
T2 sequence: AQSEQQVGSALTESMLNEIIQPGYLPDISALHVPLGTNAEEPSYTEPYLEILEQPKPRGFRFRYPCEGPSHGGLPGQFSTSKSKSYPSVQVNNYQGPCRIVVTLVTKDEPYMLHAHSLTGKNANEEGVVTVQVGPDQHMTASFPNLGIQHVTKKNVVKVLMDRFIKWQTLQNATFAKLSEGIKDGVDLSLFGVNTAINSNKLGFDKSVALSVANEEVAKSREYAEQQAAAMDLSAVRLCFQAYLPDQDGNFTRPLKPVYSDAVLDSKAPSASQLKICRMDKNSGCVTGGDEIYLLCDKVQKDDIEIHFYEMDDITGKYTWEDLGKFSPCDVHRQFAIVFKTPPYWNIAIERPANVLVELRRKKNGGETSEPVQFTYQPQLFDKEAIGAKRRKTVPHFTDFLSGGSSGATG

Assay [2] has as its target T3, GST-Nv-NF-kB (Ser allele) (Nematostella vectensis, UniProt A7UNT2 2-411).
T3 sequence: T2 sequence with Q21R, C66S, S207N, E215Q, V217A, E225K, A268E, D399E

The target in the next assay is T4, GST-Co-NF-kB (Capsaspora owczarzaki, UniProt F1ARL5 200-546).
T4 sequence: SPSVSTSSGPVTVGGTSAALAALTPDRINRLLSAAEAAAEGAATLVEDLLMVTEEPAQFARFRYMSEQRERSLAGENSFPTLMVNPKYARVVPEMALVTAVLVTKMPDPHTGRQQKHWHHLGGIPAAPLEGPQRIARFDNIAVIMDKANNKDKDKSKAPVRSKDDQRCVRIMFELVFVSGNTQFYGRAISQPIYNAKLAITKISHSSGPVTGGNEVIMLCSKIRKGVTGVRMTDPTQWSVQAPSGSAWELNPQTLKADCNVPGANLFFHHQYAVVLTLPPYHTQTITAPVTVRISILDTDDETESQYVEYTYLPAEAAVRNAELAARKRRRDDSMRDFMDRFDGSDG

For the next assay, the target named is T5, GST-Dm-Relish (Drosophila melanogaster, UniProt Q94527 99-473).
T5 sequence: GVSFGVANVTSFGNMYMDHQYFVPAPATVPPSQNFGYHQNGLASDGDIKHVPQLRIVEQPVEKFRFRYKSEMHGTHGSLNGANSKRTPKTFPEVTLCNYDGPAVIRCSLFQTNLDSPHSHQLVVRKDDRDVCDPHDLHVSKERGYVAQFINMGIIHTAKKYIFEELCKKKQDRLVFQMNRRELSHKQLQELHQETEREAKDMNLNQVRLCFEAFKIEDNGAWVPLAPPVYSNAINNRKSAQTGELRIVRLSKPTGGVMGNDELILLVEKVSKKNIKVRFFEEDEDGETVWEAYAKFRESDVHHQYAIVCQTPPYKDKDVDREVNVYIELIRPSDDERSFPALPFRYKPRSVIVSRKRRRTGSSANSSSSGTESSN

The next assay addresses T6, GST-Aq-NF-kB (Amphimedon queenslandica, UniProt A9Y5G7 2-389).
T6 sequence: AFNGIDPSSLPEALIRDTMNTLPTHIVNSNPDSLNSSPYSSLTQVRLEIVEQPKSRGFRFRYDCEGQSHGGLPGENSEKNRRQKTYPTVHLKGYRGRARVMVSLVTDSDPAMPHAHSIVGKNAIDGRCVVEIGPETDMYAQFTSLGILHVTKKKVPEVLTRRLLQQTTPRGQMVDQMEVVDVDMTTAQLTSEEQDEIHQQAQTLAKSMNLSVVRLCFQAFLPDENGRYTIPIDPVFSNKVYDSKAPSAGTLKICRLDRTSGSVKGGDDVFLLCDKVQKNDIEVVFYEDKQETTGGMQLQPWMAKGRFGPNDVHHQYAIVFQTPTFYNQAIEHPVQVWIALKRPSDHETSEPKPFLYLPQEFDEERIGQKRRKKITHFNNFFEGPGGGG

For another assay, the target named is GST-Hu-p50 (Homo sapiens, UniProt P19838 7-356).

Changes are numbered by the printed parent chain.

Sequence of GST-Hu-p50 (P19838 7-356): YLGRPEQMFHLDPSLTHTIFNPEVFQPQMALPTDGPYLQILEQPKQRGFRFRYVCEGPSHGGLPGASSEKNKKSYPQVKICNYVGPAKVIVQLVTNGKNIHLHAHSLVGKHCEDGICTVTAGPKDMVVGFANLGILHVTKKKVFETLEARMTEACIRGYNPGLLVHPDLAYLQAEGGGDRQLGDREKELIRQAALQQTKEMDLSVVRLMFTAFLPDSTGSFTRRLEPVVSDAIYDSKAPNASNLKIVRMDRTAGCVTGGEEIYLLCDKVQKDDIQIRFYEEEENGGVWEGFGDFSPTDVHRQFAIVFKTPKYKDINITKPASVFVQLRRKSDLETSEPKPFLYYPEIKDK

Take “CCGATTAACATCAATTTACCCCCTGATGTTAATCGGGTCTTGATTCGCTTGACGCTGCTG”: the binding signal turned out to be 6.21 z-score with GST-Ap-NF-kB RHD; 4.95 z-score in assay [1]; 6.18 z-score in assay [2]; 8.79 z-score in the assay with GST-Co-NF-kB; 3.42 z-score with GST-Dm-Relish; 4.56 z-score with GST-Aq-NF-kB. The sequence also gave a binding signal with GST-Hu-p50 of 5.04 z-score.
Regarding “CCGATTAACATCAAGACTCCCCCTGATGTTAATCGGGTCTTGATTCGCTTGACGCTGCTG”, the binding signal in the assay with GST-Ap-NF-kB RHD turned out to be 6.35 z-score; in assay [1], 5.25 z-score; in assay [2], 5.92 z-score; in the assay with GST-Co-NF-kB it was 5.87 z-score; in the assay with GST-Dm-Relish, 4.5 z-score; with GST-Aq-NF-kB, 5.15 z-score. Besides, the binding signal with GST-Hu-p50 is 5.69 z-score.
As for “CCGATTAACATCAGGGGAAGTCATGATGTTAATCGGGTCTTGATTCGCTTGACGCTGCTG”, the binding signal worked out at 5.98 z-score with GST-Ap-NF-kB RHD; 7.2 z-score in assay [1]; 7.6 z-score in assay [2]; 4.69 z-score with GST-Co-NF-kB; 6.43 z-score with GST-Dm-Relish; 6.01 z-score with GST-Aq-NF-kB. The same sequence yielded a binding signal with GST-Hu-p50 of 5.27 z-score.
For the sequence “CCGATTAACATCAAAACCCCCCGTGATGTTAATCGGGTCTTGATTCGCTTGACGCTGCTG”, the binding signal with GST-Ap-NF-kB RHD stood at 8.43 z-score; in assay [1] it was 6.29 z-score; in assay [2] it was 7.17 z-score; with GST-Co-NF-kB it was 5.04 z-score; with GST-Dm-Relish, 10.2 z-score; with GST-Aq-NF-kB, 7.07 z-score. This sequence yielded a binding signal with GST-Hu-p50 of 6.96 z-score.
For “CCGATTAACATCAATTTTCCCCCTGATGTTAATCGGGTCTTGATTCGCTTGACGCTGCTG”, the binding signal worked out at 7.68 z-score in the assay with GST-Ap-NF-kB RHD; 8.57 z-score in assay [1]; 11.2 z-score in assay [2]; 12 z-score with GST-Co-NF-kB; 4.81 z-score with GST-Dm-Relish; 6.79 z-score with GST-Aq-NF-kB. For the same sequence, the binding signal with GST-Hu-p50 worked out at 7.47 z-score.
For “CCGATTAACATCAGAGACCCCCCTGATGTTAATCGGGTCTTGATTCGCTTGACGCTGCTG”, the binding signal with GST-Ap-NF-kB RHD came out at 4.3 z-score; in assay [1] it was 3.27 z-score; in assay [2], 2.81 z-score; with GST-Co-NF-kB, 2.4 z-score; with GST-Dm-Relish, 5.26 z-score; with GST-Aq-NF-kB it was 3.97 z-score. This sequence also gave a binding signal in the assay with GST-Hu-p50 of 3.87 z-score.
As for “CCGATTAACATCAGGGGTAACCCTGATGTTAATCGGGTCTTGATTCGCTTGACGCTGCTG”, the binding signal with GST-Ap-NF-kB RHD worked out at 4.06 z-score; in assay [1] it was 2.99 z-score; in assay [2], 2.19 z-score; with GST-Co-NF-kB it was 4.77 z-score; in the assay with GST-Dm-Relish, 4.12 z-score; with GST-Aq-NF-kB, 5.1 z-score. The sequence also had a binding signal with GST-Hu-p50 of 3.1 z-score.
As for “CCGATTAACATCAGGGGTATTACTGATGTTAATCGGGTCTTGATTCGCTTGACGCTGCTG”, the binding signal stood at 4.43 z-score with GST-Ap-NF-kB RHD; 3.56 z-score in assay [1]; 3.14 z-score in assay [2]; 3.37 z-score with GST-Co-NF-kB; 3.55 z-score in the assay with GST-Dm-Relish; 4.5 z-score in the assay with GST-Aq-NF-kB. This sequence yielded a binding signal in the assay with GST-Hu-p50 of 3.9 z-score.
In the case of “CCGATTAACATCAAGGGGGGTGCTGATGTTAATCGGGTCTTGATTCGCTTGACGCTGCTG”, the binding signal was 4.44 z-score in the assay with GST-Ap-NF-kB RHD; 3.89 z-score in assay [1]; 3.43 z-score in assay [2]; 3.26 z-score in the assay with GST-Co-NF-kB; 4.11 z-score with GST-Dm-Relish; 4.32 z-score with GST-Aq-NF-kB. For the same sequence, the binding signal with GST-Hu-p50 was determined as 4.67 z-score.
With “CCGATTAACATCAGAGCTCCCCCTGATGTTAATCGGGTCTTGATTCGCTTGACGCTGCTG”, the binding signal with GST-Ap-NF-kB RHD was found to be 5.05 z-score; in assay [1], 4.31 z-score; in assay [2] it was 4.32 z-score; in the assay with GST-Co-NF-kB, 5.45 z-score; with GST-Dm-Relish, 1.98 z-score; with GST-Aq-NF-kB it was 3.98 z-score. In addition, the binding signal with GST-Hu-p50 was determined as 4.94 z-score.
Regarding “CCGATTAACATCACGTTTTCCCCTGATGTTAATCGGGTCTTGATTCGCTTGACGCTGCTG”, the binding signal with GST-Ap-NF-kB RHD worked out at 7.13 z-score; in assay [1], 7.87 z-score; in assay [2], 10.1 z-score; in the assay with GST-Co-NF-kB, 8.47 z-score; in the assay with GST-Dm-Relish, 4.49 z-score; with GST-Aq-NF-kB it was 5.5 z-score. In the assay with GST-Hu-p50, this sequence displayed a binding signal of 5.96 z-score.
For “CCGATTAACATCAAGGGGGTACTTGATGTTAATCGGGTCTTGATTCGCTTGACGCTGCTG”, the binding signal was found to be 4.81 z-score with GST-Ap-NF-kB RHD; 3.89 z-score in assay [1]; 4.77 z-score in assay [2]; 2.92 z-score with GST-Co-NF-kB; 2.88 z-score with GST-Dm-Relish; 3.78 z-score with GST-Aq-NF-kB. In the assay with GST-Hu-p50, this sequence came in with a binding signal of 4.47 z-score.
